Results: PubChem BioAssay (NCI)
About 83,000 compounds went through this panel and 20% of them were active in at least one assay; those are over-represented in the sample as a whole.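 Method: cells in 96-well plates; compound added at one concentration; 48 h incubation; percent growth measured; values under 10 scored active.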 Values without a mark were called inactive. Calls of active or inactive are those of the source.

Tests used:
Assay in all cases: NCI-60 one-dose screen, 48 h (100 = growth as untreated, 0 = no growth, -100 = all killed)
Settings in all cases: 10 µM unless noted
[1] = system: SK-MEL-2 melanoma
[2] = system: EKVX NSCLC
[3] = system: SN12C renal
[4] = system: UO-31 renal
[5] = system: TK-10 renal
[6] = system: ACHN renal
[7] = system: CAKI-1 renal
[8] = system: A498 renal
[9] = system: CCRF-CEM leukemia
[10] = system: MOLT-4 leukemia
[11] = system: SR leukemia
[12] = system: RPMI-8226 leukemia
[13] = system: OVCAR-8 ovarian
[14] = system: OVCAR-5 ovarian
[15] = system: OVCAR-4 ovarian
[16] = system: SK-OV-3 ovarian
[17] = system: IGROV1 ovarian
[18] = system: OVCAR-3 ovarian
[19] = system: HS 578T breast
[20] = system: NCI/ADR-RES ovarian

Row | SMILES | growth [1] | growth [2] | growth [3] | growth [4] | growth [5] | growth [6] | growth [7] | growth [8] | growth [9] | growth [10] | growth [11] | growth [12] | growth [13] | growth [14] | growth [15] | growth [16] | growth [17] | growth [18] | growth [19] | growth [20]
1 | CNC(C)[C@H]1CCC2C3CC=C4C(=O)[C@@H](NC(=O)C=C(C)C)CC[C@]4(C)C3CC[C@@]21C (stereo partly specified) | 23.8% | 24.2% | 17% | -35.5% (active) | 60.1% | 26% | 3.96% (active) | 56% | -20% (active) | -55.8% (active) | -49.7% (active) | -43.7% (active) | 42.5% | 66.3% | -13.3% (active) | 46.4% | 9.81% (active) | -14% (active) | 10.2% | 39.1%
2 | Cc1c2cccnc2c(C)c2c1c1cc(CO)ccc1n2C | 29.9% | 20.3% | 14.7% | 17.9% | 26.7% | 13.9% | 7.09% (active) | -81.1% (active) | 29.9% | 22.9% | 14.3% | 23.1% | 28.6% | 2.92% (active) | 33.3% | 43.1% | 4.27% (active) | 25.2% | 47.6% | 24.2%
3 | Cc1c(CC(=S)N2CCOCC2)nnn1-c1cccc(C(F)(F)F)c1 | 111% | 104% | 103% | 82.9% | 104% | 106% | 93.2% | 102% | 103% | 102% | 105% | 103% | 104% | 97.8% | 103% | 108% | 104% | 110% |  | 105%
4 | Nc1nc(N)c2c(n1)NC(c1cccc(Nc3ccnc4cc(C(F)(F)F)ccc34)c1)CC(c1ccc(Br)cc1)=N2 (stereo unspecified) | 52.4% | 51.5% | 63% | 62.2% | 96.8% | 82% | 48.6% | 77.1% | 17% | 9.24% (active) | 0.0412% (active) | 5.34% (active) | 66% | 107% | 77.5% | 57.2% | 58.8% | 38.1% | 68.4% | 56.5%
5 | CC1=CC(c2ccco2)=C2C(N)=NNC2N1 (stereo unspecified) | 108% | 96.9% | 89.9% | 80.9% | 111% | 90.8% | 82.6% | 86.3% | 101% | 103% | 94.2% | 106% | 97.7% | 87.7% | 92.6% | 101% | 86.9% | 104% |  | 98.9%
6 | Cn1c(=O)c2[nH]c(SCC(=O)Nc3ccc(C(=O)/C=C/c4ccccc4Cl)cc3)nc2n(C)c1=O | 126% | 87.9% | 97.7% | 92.7% | 104% | 99% | 98.1% | 85.6% | 79.5% | 87.4% | 78.1% | 82.2% | 95% | 101% | 88.3% | 97.3% | 100% | 94.7% | 95.5% | 101%
7 | CC(=O)ON1CCCC(P(=O)(OCCSC(=O)C(C)(C)C)OCCSC(=O)C(C)(C)C)C1=O (stereo unspecified) | 50.6% | 22.8% | 3.59% (active) | -0.776% (active) | 27.2% | 20.1% | 24% | -8.82% (active) | -6.31% (active) | 15.5% | 6.15% (active) | -17.3% (active) | 10.7% | 89.2% | 29.7% | 38.6% | 16.3% | 10.4% | 19.6% | 13.2%
8 | O=C(Nc1ncc(Cc2ccccc2)s1)c1ccc2c(c1)OCCCO2 | 30.6% | 36.7% | 40.4% | 48.1% | 55.9% | 34% | 25.3% | -2.27% (active) | 16.2% | 21.4% | 7.17% (active) | 14.3% | 44.9% | 47.6% | 52.3% | 55.2% | 41.1% | -10.5% (active) | 49.7% | 9.35% (active)
9 | C=C1C(=O)O[C@H]2[C@H]1CC/C(Cn1cc(CCC)nn1)=C\CC[C@@]1(C)O[C@@H]21 | 44.7% | 77.4% | 23.1% | 0.946% (active) | -15.9% (active) | -0.504% (active) | 5.35% (active) | 39% | -27.4% (active) | -1.09% (active) | 0.0381% (active) | 26.9% | 23.7% | 68.2% | 40.3% | 111% | 41% | 1.06% (active) |  | 73.1%
10 | C[C@H](CCCC(=O)NCC#CCN1CCN(C)CC1)[C@H]1CC[C@H]2[C@@H]3CC[C@@H]4CC(=O)CC[C@]4(C)[C@H]3CC[C@]12C | 103% | 93.5% | 86% | 64.5% | 99% | 105% | 108% | 75.4% | 81.2% | 84.3% | 48.3% | 86.7% | 94.6% | 93.3% | 98.4% | 81.6% | 92.2% | 91.5% | 81.8% | 93.5%
11 | Cc1ccc(-c2nc3nc(-c4ccccc4)nc(N4CCCN(S(C)(=O)=O)CC4)c3o2)cc1 | 86.2% | 93.7% | 71.8% | 59.3% | 66.9% | 46.1% | 63.4% | 94.3% | 63.9% | 56.3% | 30.8% | 92.5% | 50.7% | 92.5% | 48.2% | 81.3% | 75.7% | 83.4% | 86.5% | 56.2%
12 | CCC1S/C(=N\N=C(\C)c2cc3cc(Cl)ccc3o2)N(c2ccccc2)C1=O (stereo unspecified) | 299% | 102% | 118% | 145% | 88% | 103% | 60.1% | 22.2% | -53.2% (active) | 36.4% | 85.1% | 83.7% | 126% | 100% | 107% | 108% | 671% | 75.5% | 52.4% | 90.8%
13 | COc1cc(OC)c(/C=C/C(=O)c2c(O)cc(OC)c(C3CCN(C)CC3)c2OC)c(OC)c1 | -57.8% (active) | 22.9% | 4.89% (active) | -76.2% (active) | -82.5% (active) | -98.3% (active) | -62.8% (active) | 17.8% | -19.3% (active) | -34.4% (active) | -22.2% (active) | -45.3% (active) | 1.17% (active) | -29.8% (active) | 19.3% | -79.7% (active) | 29.1% | -51.1% (active) | -46.2% (active) | -19.3% (active)
14 | CC1C=CC(OC(=O)C(C)(O)CCC(O)(C(=O)OC2CC(O)C(C(C)C)CC2(C)O)C(C)C)(C(C)C)CC1 (stereo unspecified) | -81.6% [4.63 µM] (active) | -73.6% [4.63 µM] (active) | -62.4% [4.63 µM] (active) | -99.6% [4.63 µM] (active) | -86.1% [4.63 µM] (active) | -93.8% [4.63 µM] (active) | -97.3% [4.63 µM] (active) | -92.3% [4.63 µM] (active) | -31.8% [4.63 µM] (active) | -46.4% [4.63 µM] (active) | -24.7% [4.63 µM] (active) | -39.7% [4.63 µM] (active) | -9.1% [4.63 µM] (active) | -85.3% [4.63 µM] (active) | -90.5% [4.63 µM] (active) | -91.5% [4.63 µM] (active) | -70.6% [4.63 µM] (active) | -94.3% [4.63 µM] (active) |  | -9.57% [4.63 µM] (active)
15 | Cc1ccc2c(-c3nnc(N)s3)cc(=O)oc2c1C | 110% | 97.3% | 99.8% | 80.2% | 102% | 103% | 94.1% | 85.1% | 39.2% | 102% | 110% | 91.2% | 96.1% | 114% | 100% | 109% | 98.5% | 110% | 95.6% | 102%
